# ATXN2 expr inh: ATXN2 expression inhibition. hit rate 0.72% among 360,000. HEK-293 ATXN2-luciferase reporter, luminescence, 24 h. Potency, µM (titrated, usually from 57 µM), for inactives: top-dose activity change, negative = inhibition, hits mostly inhibitors; further: on the % scale 0 is the no-effect control and ±100 the full control effect; nearly all actives have a fitted effect of over 55% in size
#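 qHTS (up to 57 uM final) was run with 24 h compound exposure of reporter cells at 37 °C. Each well was multiplexed: SteadyGlo luminescence measured ATXN2-luciferase expression after a fluorogenic Gly-Phe-AFC viability readout (25 uM final).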
# HepG2 viability: counter-screen for TGF-b inhibitors: cytotoxicity in HepG2 cells; Potency, µM (highest dose often 46.1 µM), for inactives: top-dose activity change, negative = cytotoxicity, usual class: cytotoxic; hit rate 0.76% among 410,000; HepG2 CAGA-GFP viability, ATP luminescence, 18 h; AID 588856
#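 HepG2 CAGA-GFP cells (1000/well, DMEM with 1% FBS) received compound, then TGF-beta at 500 pg/mL final, and were incubated 18 hours at 37 degrees C. Viability was read by CellTiter-Glo luminescence. Media-only wells were set as complete cell-killing and DMSO as no toxicity.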
# TDP1 cell CPT: growth inhibition of DT40 Tdp1-/-;hTDP1 cells with camptothecin (screen for TDP1 inhibitors); Potency, µM (titrated, usually from 46.2 µM), inactives show at the highest dose activity change, negative = growth inhibition, usual class: inhibitors; chicken DT40 Tdp1-/-;hTDP1 cells + 20 nM CPT, ATP luminescence, 48 h; hit rate 12% among 420,000; AID 686979; further: on the % scale 0 is the no-effect control and ±100 the full control effect; nearly all actives have a fitted effect of over 55% in size
#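 Cell growth measured by CellTiter-Glo luminescence after a minimum 48 h, 37 C compound exposure with 20 nM CPT in Tdp1-knockout DT40 cells stably expressing hTDP1, seeded 400/well; qHTS titration format.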
# DT40 TDP1 no CPT: qHTS for Inhibitors of human tyrosyl-DNA phosphodiesterase 1 (TDP1): qHTS in cells in absence of CPT; DT40 Tdp1-/- hTDP1 cells, no CPT, ATP luminescence, 48 h; Potency, µM (titrated, usually from 46.2 µM), for inactives: at the top dose activity change, negative = growth inhibition, actives largely listed as inhibitors; hit rate 15% among 420,000; AID 686978, 2013; further: on the % scale 0 is the no-effect control and ±100 the full control effect; nearly all actives have a fitted effect of over 55% in size
#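 Readout: luminescence from CellTiter-Glo after 30 min in the dark at RT. Cells: DT40 Tdp1-/- with stable hTDP1, 400/well. Exposure: compounds alone, ≥48 hr, 37 °C.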
# TGFb SMAD3 inh: TGF-b pathway inhibition. AID 588855. Potency, µM (series often up to 46.1 µM), for the others: at the highest dose activity, negative = inhibition, usual class: inhibitors. HepG2 CAGA-GFP TGF-b/SMAD3 reporter, GFP fluorescence, 18 h; TGF-beta stimulated, 500 pg/mL final. hit rate 1.2% among 410,000; further: on the % scale 0 is the no-effect control and ±100 the full control effect; nearly all actives have a fitted effect of over 65% in size
#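 Using HEPG2 CAGA-GFP reporter cells at 1000 cells/well, we pinned test compounds, stimulated with recombinant TGF-beta (500 pg/mL final) and measured total well GFP after 18 h.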
# ATXN viability: viability counter-screen for ATXN expression inhibitors; S2 cells (HEK-293 line with an ATXN2-luciferase reporter) viability, CellTiter-Fluor protease fluorescence, 24 h; Potency, µM (doses to about 56.7 µM), usual class: cytotoxic; hit rate 0.49% among 400,000; AID 651635; further: nearly all actives have a fitted effect of over 40% in size
# Numbers without * were called inactive; i = inactive; ? = inconclusive; · = no result given; [ ] = remark or other dose. Most compounds without a hit are left out; they make up all but 17% or so of the library. The call rests on the fitted dose curve; in most records, active means well fitted curve in the direction sought with a large enough effect; inconclusive means small, poorly fitted or top-dose-only effect, or another doubt; inactive means no such curve, though single readings can be large; an effect the other way counts as inactive or inconclusive. Potency means the concentration at half of the fitted maximal effect.
SMILES,ATXN2 expr inh,HepG2 viability,TDP1 cell CPT,DT40 TDP1 no CPT,TGFb SMAD3 inh,ATXN viability
COc1cc(=O)n2c(c1C(=O)NCc1cccc(F)c1)CCN(Cc1cccnc1)CC2,·,·,-5%,-20%,·,i
Cc1cccc(NC(=O)C(Cc2ccccc2)c2nn[nH]n2)c1C (stereo unspecified),4%,8%,6%,-1%,-14%,i
COc1cc(NC(=O)COc2cc3oc(=O)cc(C)c3cc2Cl)cc(OC)c1OC,·,2%,8.2µM*,5.8µM*,-2%,i
CC(=O)Nc1cc(-c2cccc(C(=O)NCCN(C)C)c2)cn2c(-c3ccccc3)cnc12,?,-34%,?,?,68%,i
Cc1ccc(-n2ncc3c(N4CCCCCC4)ncnc32)cc1,?,-1%,?,?,-1%,i
COC(=O)c1ccccc1NC(=O)NC1CCC(C)CC1 (stereo unspecified),·,0%,-4%,18µM*,0%,i
CCC(=O)Nc1cc(C(=O)OCc2ccc(C(=O)Oc3ccccc3)cc2)ccc1C,5%,35%,-25%,?,9%,i
Nc1cc(=O)[nH]c(SCC(=O)N2N=C(c3ccc(Cl)cc3)CC2c2ccco2)n1 (stereo unspecified),-18%,7%,18µM*,?,-7%,i
CCCN1Cc2cccc(C(=O)Nc3ccccc3C(=O)OC)c2C1=O,-29%,-18%,23µM*,16µM*,-25%,i
CN1C(C(=O)Nc2ccc(F)cc2F)=CC(c2ccco2)=NS1(=O)=O,8%,-21%,?,-28%,?,i
CN1CCN(C(=O)c2ccc(F)c(F)c2)CC1,·,-2%,-2%,11%,-5%,i
CSC1=NC(C)(C)C=C(/C=C/c2c(Cl)cccc2Cl)N1,8%,-2%,14%,4%,20%,i
Cc1cc2nc(-c3ccc(SCc4ccc(C(=O)O)cc4)nc3)[nH]c2cc1C,48%[11.3 µM],4%,?,?,-6%,i
Cc1ccccc1S(=O)(=O)Cc1ccc(C(=O)N2CCN(c3cccc(Cl)c3)CC2)o1,?,-24%,4.1µM*,4.6µM*,-22%,?
CCN(CC)S(=O)(=O)c1ccc(C(=O)Nc2nnc(-c3ccco3)o2)cc1,·,-46%,?,23µM*,-8%,i
CCC[C@H]1CN(c2ccc(Br)cc2)C(=O)[C@@H]1CC(=O)Nc1ccc(OC)cc1,4%,-26%,?,16µM*,3%,i
CCn1c(Cc2ccc(OC)cc2)nc2ccccc21,-5%,-30%,?,-28%,-19%,i
CN(c1cccc(NC(=O)CN(c2ccc(F)cc2)S(C)(=O)=O)c1)S(C)(=O)=O,-16%,-9%,1%,-1%,5%,i
CCOCC(=O)Nc1ccccc1C(=O)O,3%,0%,4%,-16%,0%,i
COc1ccc(NC(=O)c2cc3ccccc3cc2OC)cc1,64%,-1%,29µM*,?,-4%,i
O=C(COC(=O)c1ccc2ccccc2n1)NCc1ccccc1,-15%,0%,7%,2%,6%,i
CCCc1nc2oc3c(OC)ncnc3c2c2c1COC(C)(C)C2,-1%,-12%,?,21µM*,8%,i
Cc1ccc(SC[C@H](Cc2ccccc2)N2CC[C@@H](C)CCC2=O)cc1,-19%,10%,11µM*,13µM*,?,i
COc1ccccc1CN1CC(C(=O)NCc2cc(F)cc(C(F)(F)F)c2)CCC1=O (stereo unspecified),7%,-11%,-30%,-7%,-16%,?
CCCCCCc1ccc(N2C[C@H](Cc3ccccc3)[C@@H](CC(=O)NCc3ccc(OC)cc3)C2=O)cc1,0%,-20%,13µM*,13µM*,?,i
SMILES,ATXN2 expr inh,HepG2 viability,TDP1 cell CPT,DT40 TDP1 no CPT,TGFb SMAD3 inh,ATXN viability
O=C(O)c1cccc(N/N=C/c2cn(-c3ccccc3)nc2-c2cccs2)c1,111%,-19%,-4%,4%,1%,i
Cc1cc(N2CCCC2)ccc1/C=C1\NC(=S)N(C)C1=O,2%,-4%,4.6µM*,3.3µM*,10%,i
COc1cccc(-n2c(SCC(=O)N3CCc4ccccc43)nnc2-c2c[nH]c3ccccc23)c1,?,1%,16µM*,23µM*,-1%,?
CCC(=O)NCc1nc(-c2cccc(NC(=O)c3ccc(C)s3)c2)oc1C,·,·,?,?,·,i
Cc1cn([C@H]2C[C@H](O)[C@@H](CNC(=O)[C@H]3CCC(=O)N3)O2)c(=O)[nH]c1=O,-5%,-48%,-12%,1%,-5%,i
C=CCN(CC=C)C(=O)C(=O)c1cc(C)n(-c2ccc([N+](=O)[O-])cc2)c1C,-10%,3%,?,15µM*,?,i
c1ccc(-c2nc(SCC3CCCCO3)n[nH]2)cc1 (stereo unspecified),·,-5%,8%,?,-8%,·
COc1ccc(/C=N/n2cc(-c3ccc(OC)cc3)nc2N)cc1,-17%,-6%,?,?,-7%,?
CCOC(=O)c1c(C)[nH]c(C(=O)N/N=C/c2cc([N+](=O)[O-])ccc2O)c1C,?,-13%,6.5µM*,6.5µM*,-21%,?
CC(C)(CC(=O)OCC(=O)Nc1ccccc1F)CC1=NS(=O)(=O)c2ccccc2N1,-13%,-10%,23µM*,13µM*,?,i
COc1ccc(N(C)S(=O)(=O)c2cccc(C(=O)N3CCN(c4ccccc4)CC3)c2)cc1,-32%,-1%,?,?,-2%,i
Cc1ccc(S(=O)(=O)NC(CC(C)C)C(=O)N2CCN(C/C=C/c3ccccc3)CC2)cc1 (stereo unspecified),-17%,-12%,16µM*,16µM*,?,i
Cc1cc(C)cc(-n2c(C)cc(C(=S)N3CCOCC3)c2C)c1,-14%,-6%,?,12µM*,2%,i
COc1cccc(-n2c(SCC(=O)NC3CC3)nc3ccccc3c2=O)c1,·,-8%,-26%,?,1%,i
CCOc1cc(N2CCOCC2)c(OCC)cc1NC(=O)C(NC(=O)c1c(F)cccc1F)C(C)C (stereo unspecified),·,-17%,?,9.2µM*,4%,?
CC(C)(C)OC(=O)C[C@@H]1C/C=C\C[C@H](CC(=O)N(CCO)Cc2ccccc2)C(=O)N[C@@H](c2ccccc2)COC1=O,0%,-4%,?,?,-4%,i
CC[C@H](C)[C@H]1CNC(=S)N1CC1CCN(CCC(C)C)CC1,0%,-23%,-26%,-24%,-4%,i
